Laboratory results: PubChem BioAssay AID720553 (National Center for Advancing Translational Sciences (NCATS), 2013)
About 3,300 (0.97%) of roughly 340,000 compounds were called active.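 How the source made its calls: active means maximum activity change below -70%; inconclusive means maximum activity change from -70% to -50%; inactive means maximum activity change above -50%.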 For the sample, actives were picked, then their nearest neighbours and some compounds at random.

tested on: Potassium voltage-gated channel subfamily H member 2, brain isoform KCNH2 3.1 (human); assay: qHTS for Inhibitors of KCHN2 3.1: Mutant qHTS; details: U2OS KCNH2 3.1, thallium flux FluxOr; hits give low values
How it was run: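 FluxOr-based Tl+ influx in U2OS cells transduced with KCNH2 3.1 virus; rate constants normalized to DMSO controls.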
On the % scale 0 is the no-effect control and ±100 the full control effect.

SMILES	activity change
O=C(Nc1ccc(F)c([N+](=O)[O-])c1)C1CC(=O)N(Cc2ccccc2)C1 (centres undefined)	-5.91% (inactive)
COc1ccc(S(=O)(=O)N2CCC(C(=O)NCCC(=O)Nc3ccccc3OC)CC2)cc1	7.34% (inactive)
CCCCN1C(N)=NC[C@@H]1Cc1ccccc1	12.8% (inactive)
O=C(CSc1nnc(-c2cnccn2)n1Cc1ccco1)c1ccc(Cl)c(Cl)c1	-196% (active)
COc1ccc([C@H]2C[C@@H](n3cc(COC(=O)c4ccccc4)nn3)[C@H](O)CN2C(=O)c2cccs2)cc1	5.99% (inactive)
COc1ccccc1C(=O)NC(=S)Nc1ccc(N2CCOCC2)cc1	6.65% (inactive)
NC1=NC[C@@H](Cc2ccc(O)cc2)N1CC1CCCCC1	19% (inactive)
C[C@H]1CN([C@@H](C)CO)C(=O)CCCn2cc(nn2)CO[C@@H]1CN(C)S(=O)(=O)c1ccccc1C#N	-13.5% (inactive)
Cc1ccc(C(=O)NC(C)C(c2cccs2)N2CCOCC2)cc1C (centres undefined)	2.91% (inactive)
O=C(CCN1CCN(C/C=C/c2ccccc2)CC1)Nc1cccc(F)c1	-109% (active)
Cc1cccc(C(=O)NC2CCN(CC(=O)Nc3cccc(Cl)c3)CC2)c1	-1.48% (inactive)
Cc1cccc(N2CCC(NCc3c(C(=O)N4CCCCC4)nc4c(C)cccn34)CC2)c1	-70.6% (active)
C=CCn1nc(C(=O)OCC)cc1-c1sc(NC(=O)c2ccccc2)nc1C	21.3% (inactive)
O=C(c1ncn2c1c(=O)[nH]c1ccccc12)N1CCc2ccccc2C1	-7.26% (inactive)
COCOCCn1cc(CN2CCS(=O)(=O)N(Cc3ccc(-c4cccc(N(C)C)c4)cc3)C(CC(C)C)C2=O)nn1 (centres undefined)	-1.27% (inactive)
COc1ccc(/C=C(\NC(=O)c2ccccc2)C(=O)NCCN2CCOCC2)cc1OC	-4.51% (inactive)
O=C(Nc1ccncc1)Nc1ccc(F)cc1	20.7% (inactive)
Cc1ccc(Cc2c(-c3ccc(C)cc3)nc3c4ccccc4ccn23)cc1	-46.3% (inactive)
COc1ccc([C@H]2N[C@]3(CCCN(Cc4ccco4)C3=O)[C@H]3C(=O)N(C)C(=O)[C@@H]23)cc1	-5.99% (inactive)
CCC(=O)c1ccc(OCC(O)CN2CCN(c3cccc(C(F)(F)F)c3)CC2)cc1 (centres undefined)	-77.4% (active)
Cn1c(SCC(=O)N2CCOCC2)nnc1-c1ccc(NC(=O)c2ccccc2F)cc1	7.57% (inactive)

SMILES	activity change
CCc1cccc(CC)c1N1C(=O)CC(Sc2ccccc2N)C1=O (centres undefined)	-2.21% (inactive)
COC(=O)c1cccc(NC(=O)CN2CCC(NC(=O)c3cc(OC)c(OC)c(OC)c3)CC2)c1	-11.4% (inactive)
CC1CCN(C(=O)CSc2nnc(-c3ccco3)n2N)CC1	13.4% (inactive)
COc1ccc(NC(=O)CN2C(=O)NC(C)(c3ccccc3)C2=O)cn1 (centres undefined)	-3.34% (inactive)
COc1ccc(C(=O)NC2CC2)cc1OC1CCN(Cc2ccc(SC)cc2)CC1	-111% (active)
COCCCn1c(=O)/c(=C/c2ccccc2OC(C)C)s/c1=C(\C#N)C(=O)Nc1ccc(C(=O)O)cc1	1.1% (inactive)
O=C(COC(=O)c1cccc(Cl)c1)Nc1ccc2[nH]c(=O)[nH]c2c1	-16.7% (inactive)
O=C(CC(CC(=O)c1ccccc1)c1ccco1)c1ccccc1	-1.01% (inactive)
CCOc1ccc(NC(=O)CN2CCN(CC(=O)Nc3ccc(OC)cc3)CC2)cc1	-89.9% (active)
Cc1[nH]c2ccccc2c1CCN(Cc1cccs1)C(=S)NC(C)(C)C	-70.5% (active)
COc1cccc(OCC(=O)NCCS(=O)(=O)N2CCN(c3ccccc3)CC2)c1	-1.4% (inactive)
CCCNC(=O)C1CC(=O)N(c2ccc(OCc3ccccc3)cc2)C1 (centres undefined)	-2.11% (inactive)
COc1ccc(F)c(-c2nc(CN3CCC(c4ccccc4)CC3)c(C)o2)c1	-31.2% (inactive)
COc1ccc(S(=O)(=O)N(C)C[C@H]2OCc3cnnn3CCCC(=O)N([C@H](C)CO)C[C@H]2C)cc1	11.2% (inactive)
CC(OC(=O)c1ccc(NC(=O)CC#N)cc1)C(=O)Nc1ccc(S(=O)(=O)N2CCCC2)cc1 (centres undefined)	8.99% (inactive)
CN(CCN1CCOCC1)Cc1nc(-c2ccc3c(c2)OCO3)no1	3.94% (inactive)
O=C(C1CCN(C2CCN(Cc3ccc4cc(F)ccc4n3)CC2)CC1)N1CCCC1	-46.6% (inactive)
CC[C@]1(C(=O)OC)[C@H]2C(=O)N(Cc3ccccc3)C(=O)[C@H]2[C@H]2CN=C(SCc3ccc(C#N)cc3)N21	4.34% (inactive)
O=C(c1cc2cc(F)ccc2[nH]1)N1CCN(c2ccc(F)cc2)CC1	-39.9% (inactive)
CCCCCCN1C[C@H](O)[C@@H](n2cc(C3CC3)nn2)C[C@@H]1c1ccc(Cl)cc1	-39.7% (inactive)
C[C@@H]1CN([C@@H](C)CO)C(=O)c2cc(Br)cnc2O[C@H]1CN(C)Cc1ccc(-c2ccccc2)cc1	-85.7% (active)

SMILES	activity change
CC(C)Oc1ccc(/C=N/NC(=O)c2nnn(-c3nonc3N)c2CN(C)C2CCCCC2)cc1	-81.3% (active)
COc1cccc(/C=N/NC(=O)C(=O)N2CCCC2)c1	-74.7% (active)
CC1=C(C(=O)N2CCOCC2)CC(CC(=O)NCC2CCCCC2)C(=O)N1Cc1ccc(F)cc1 (centres undefined)	-12.1% (inactive)
N#CC1(Nc2ccc3c4c(cccc24)CC3)CCCCC1	0.638% (inactive)
O=C(NCCOc1ccccc1)c1ccccc1F	2.92% (inactive)
C[C@H](CO)N1C[C@H](C)[C@H](CN(C)C(=O)c2ccncc2)OCc2ccccc2-c2c(n(C)c3ccccc23)C1=O	-0.608% (inactive)
COc1ccc(N)cc1NC(=O)CN1CCOCC1	1.24% (inactive)
O=C(Nc1nnc(-c2ccccc2)o1)c1cc(-c2cccs2)nc2ccccc12	-3.38% (inactive)
O=C(Nc1ccccc1-c1ccccc1)c1cccs1	3.41% (inactive)
Cc1cc(=O)oc2cc(NC(=O)C3CC(=O)N(Cc4ccccc4)C3)ccc12 (centres undefined)	-71% (active)
CCCc1nn2c(=O)cc(CSCC(=O)Nc3cccc(C)c3)nc2s1	-91.5% (active)
Cc1cc(C)c2c(=O)n3c(nc2c1)C(CC(C)C)NC(=O)c1cc2ccccc2cc1-3 (centres undefined)	-30.6% (inactive)
C/C(=C\c1ccco1)CN1CCC(N2CCC(C(=O)N3CCOCC3)CC2)CC1	-81.6% (active)
COc1cc2[nH]c(=O)n(Cc3ccc(C(=O)NC4CCN(Cc5ccccc5)CC4)cc3)c(=O)c2cc1OC	-8.47% (inactive)
CCc1noc(C)c1C(=O)OCC(=O)c1ccc(NC(=O)CC(C)C)cc1	7.88% (inactive)
C[C@H]1NS(=O)(=O)c2cc(Cl)ccc2O[C@@H]1c1ccccc1	-5.74% (inactive)
COCCN1Cc2cccc(C(=O)Nc3ccccc3OC)c2C1=O	-4.17% (inactive)
O=C(COC(=O)Cc1ccc(Cl)cc1Cl)NCc1ccco1	-13.7% (inactive)
Cc1cc(OCC(=O)NCC(O)c2ccccc2)c2c(C)c(C)c(=O)oc2c1 (centres undefined)	29.5% (inactive)
COc1ccc(NC(=O)N(C)C[C@H]2Oc3ncc(C#C[C@@H](C)O)cc3C(=O)N([C@H](C)CO)C[C@H]2C)cc1	-1.97% (inactive)
COc1ccc(Nc2ccc3ccccc3c2)cc1	-0.36% (inactive)

SMILES	activity change
CCOc1ccc(C2c3[nH]c4ccccc4c3CCN2Cc2cccn2-c2ncccn2)cc1 (centres undefined)	-73.3% (active)
CCOC(=O)C(C(=O)c1ccccc1)C(c1ccccc1)c1nccc2ccccc12 (centres undefined)	-15.2% (inactive)
COc1ccccc1C(CNC(=O)c1cccc(S(=O)(=O)Nc2ccc(F)cc2)c1)N(C)C (centres undefined)	0.933% (inactive)
CN(C)C(CNC(=O)c1cccc(S(=O)(=O)N2CCc3ccccc3C2)c1)c1ccccc1 (centres undefined)	-1.69% (inactive)
O=C(Nc1nonc1-c1ccc(Cl)cc1)c1ccco1	-7.1% (inactive)
Cc1ccccc1CN1CCN(C(=O)c2cccc(F)c2)CC1	-16.7% (inactive)
O=C1c2ccccc2C(=O)N1CCCCCCN1C(=O)c2ccccc2C1=O	6.18% (inactive)
O=S(=O)(c1cccs1)N1CCN(Cc2ccccc2)CC1	-4.85% (inactive)
CCOc1cc(/C=N/Nc2cc(C)nc3ccc(C)cc23)ccc1O	-2.46% (inactive)
C[C@H]1CN([C@@H](C)CO)C(=O)CCCn2cc(nn2)CO[C@@H]1CN(C)S(=O)(=O)c1ccc(-c2ccccc2)cc1	-9.74% (inactive)
CCOC(=O)N1CCN(CCC(=O)Nc2ccccc2)CC1	12.9% (inactive)
CCCN1Cc2cccc(C(=O)NCc3ccccc3)c2C1=O	-73.5% (active)
CCOc1ccc(N(C)Cc2cc(=O)oc3ccc(OC)cc23)cc1	-0.899% (inactive)
CC1=C(C(=O)N(C)C)CC(CC(=O)NCCc2ccccn2)C(=O)N1CCC1=CCCCC1 (centres undefined)	6.34% (inactive)
C=CCN1CCN(c2ccncc2S(=O)(=O)N2CCN(C)CC2)CC1	-3.97% (inactive)
O=C(CN1CCN(c2ccccc2)CC1)Nc1ccc(F)cc1	0.316% (inactive)
O=C(COC(=O)c1ccccc1Cl)NC1CCCCCCC1	-1.39% (inactive)
CN(c1ccccc1)S(=O)(=O)c1ccc(C(=O)NCc2cccnc2)cc1	-7.84% (inactive)
COc1ccc(C2=NS(=O)(=O)N(C)C(C(=O)N(C)Cc3ccccc3)=C2)cc1	7.33% (inactive)
Cc1ccc(S(=O)(=O)N2C[C@H]3n4c(=O)ccc(=O)n4C[C@H](OC(=O)NC4CCCC4)[C@@]3(O)C2)cc1	-5.45% (inactive)
COc1cccc(C(=O)N2CCCC(CCC(=O)NCc3ccc(F)c(F)c3)C2)c1 (centres undefined)	-33.7% (inactive)
